Common to all, as to settings: mRNA level, 48 h; actives raise or lower the signal
Read-out in assay [1]: Cytochrome P450 2C19 (Homo sapiens) (UniProt P33261)
The assay can be described thus: LTEA_HepaRG_CYP2C19: Life Technologies and Expression Analysis (LTEA) Assay for CYP2C19 using HepaRG (AID 2283482). A digest of the protocol: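 Human HepaRG liver cells received test chemicals for 48 h (highest 100 uM, half-log dilutions in 0.5% DMSO). CYP2C19 mRNA induction or loss is read by multiplexed qRT-PCR and fitted in both directions versus vehicle.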

Read-out in assay [2]: CYP2C8 (gene 1558)
The assay can be described thus: LTEA_HepaRG_CYP2C8: Life Technologies and Expression Analysis (LTEA) Assay for CYP2C8 using HepaRG (AID 2283483). A digest of the protocol:
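This is a transcriptional endpoint in HepaRG cultures: 48 h exposure, highest concentration 100 uM. CYP2C8 mRNA is quantified by TaqMan qRT-PCR.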

Read-out in assay [3]: CYP2C9 (gene 1559)
The assay can be described thus: LTEA_HepaRG_CYP2C9: Life Technologies and Expression Analysis (LTEA) Assay for CYP2C9 using HepaRG (AID 2283484). A digest of the protocol: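 Eight-point concentration-response (highest 100 uM, half-log dilutions) in HepaRG cells for 48 h; CYP2C9 expression by qRT-PCR normalized to ACTB, GAPDH, POLR2A. Bidirectional fit, DMSO baseline.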

Read-out in assay [4]: CYP2E1 (gene 1571)
The assay can be described thus: LTEA_HepaRG_CYP2E1: Life Technologies and Expression Analysis (LTEA) Assay for CYP2E1 using HepaRG (AID 2283485). In outline: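 Assay uses 48 h exposure of HepaRG hepatic cells, eight concentrations to 100 uM. Expression of CYP2E1 is quantified by TaqMan qRT-PCR with ACTB, GAPDH and POLR2A normalization; curves fitted in both directions relative to vehicle.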

Read-out in assay [5]: CYP4A11 (gene 1579)
The assay can be described thus: LTEA_HepaRG_CYP4A11: Life Technologies and Expression Analysis (LTEA) Assay for CYP4A11 using HepaRG (AID 2283486). A digest of the protocol:
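Readout is CYP4A11 mRNA induction or suppression (qRT-PCR, ACTB/GAPDH/POLR2A normalization) in human HepaRG cells after 48 h chemical treatment, concentrations to 100 uM in 0.5% DMSO, fitted bidirectionally against vehicle.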

Read-out in assay [6]: Cytochrome P450 3A4 (Homo sapiens) (UniProt P08684)
The assay can be described thus: LTEA_HepaRG_CYP3A4: Life Technologies and Expression Analysis (LTEA) Assay for CYP3A4 using HepaRG (AID 2283487). A digest of the protocol:
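In a human hepatic line (HepaRG), duplicate wells were treated 48 h with up to 100 uM chemical in half-log dilutions. Endpoint: CYP3A4 mRNA induction or loss relative to 0.5% DMSO vehicle, by qRT-PCR.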

Read-out in assay [7]: DNA damage-inducible transcript 3 (DDIT3), DDIT3 (gene 1649)
The assay can be described thus: LTEA_HepaRG_DDIT3: Life Technologies and Expression Analysis (LTEA) Assay for DNA damage-inducible transcript 3 (DDIT3) using HepaRG (AID 2283488). In outline: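 Eight-point concentration-response (100 uM highest, half-log dilutions) in HepaRG, 48 h, duplicate wells. Endpoint: qRT-PCR mRNA, normalized (ACTB, GAPDH, POLR2A), bidirectional fitting with DMSO as baseline.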

Read-out in assay [8]: Pro-epidermal growth factor (Homo sapiens) (UniProt P01133)
The assay can be described thus: LTEA_HepaRG_EGF: Life Technologies and Expression Analysis (LTEA) Assay for Epidermal growth factor (EGF) using HepaRG (AID 2283489). In outline: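 EGF expression changes in human HepaRG cells are scored by bidirectional fitting relative to 0.5% DMSO controls. Chemicals are tested at eight half-log concentrations up to 100 uM for 48 h in serum-free induction medium.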

Read-out in assay [9]: Ezrin (EZR), EZR (gene 7430)
The assay can be described thus: LTEA_HepaRG_EZR: Life Technologies and Expression Analysis (LTEA) Assay for Ezrin (EZR) using HepaRG (AID 2283491). In outline: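 Gain or loss of EZR mRNA is scored relative to 0.5% DMSO in human HepaRG cultures treated 48 h with test chemicals in duplicate, eight half-log concentrations from 100 uM.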

Read-out in assay [10]: Early growth response protein 1 (EGR1) transcription factor, EGR1 (gene 1958)
The assay can be described thus: LTEA_HepaRG_EGR1: Life Technologies and Expression Analysis (LTEA) Assay for Early growth response protein 1 (EGR1) transcription factor using HepaRG (AID 2283490). A digest of the protocol: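 EGR1 expression change in human HepaRG after 48 h chemical exposure, assessed by housekeeping-normalized qRT-PCR; concentration-response up to 100 uM, fitted in both directions against DMSO controls.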

Values joined by “and” are separate entries in the source; they are usually repeats but may differ in a detail not shown here. Equal entries are not always repeated. Some compounds were tested as several samples or in several runs, with calls that do not always agree. Active and inactive are the calls of the source. The calls were made as follows: active = hit-call score of the fitted dose curve at least 0.9, where 1 is the maximum; inactive = score below 0.9.

The record followed here is PubChem BioAssay (EPA / NIEHS).

Sequence of Cytochrome P450 3A4 (Homo sapiens) (P08684 whole entry, looked up): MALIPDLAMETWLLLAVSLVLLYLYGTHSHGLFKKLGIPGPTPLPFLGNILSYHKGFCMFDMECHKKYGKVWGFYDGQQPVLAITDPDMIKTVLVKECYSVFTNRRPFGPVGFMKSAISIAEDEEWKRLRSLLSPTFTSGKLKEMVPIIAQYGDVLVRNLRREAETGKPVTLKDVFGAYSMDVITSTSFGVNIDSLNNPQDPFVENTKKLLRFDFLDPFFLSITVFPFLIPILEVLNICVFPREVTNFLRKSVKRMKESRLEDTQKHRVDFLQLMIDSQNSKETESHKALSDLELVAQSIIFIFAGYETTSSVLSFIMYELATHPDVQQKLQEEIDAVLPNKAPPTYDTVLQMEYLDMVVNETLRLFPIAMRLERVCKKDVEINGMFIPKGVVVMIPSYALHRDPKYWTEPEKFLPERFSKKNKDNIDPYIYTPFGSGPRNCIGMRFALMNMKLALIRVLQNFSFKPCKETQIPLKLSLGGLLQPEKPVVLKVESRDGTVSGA
Sequence of Cytochrome P450 2C19 (Homo sapiens) (P33261 whole entry, looked up): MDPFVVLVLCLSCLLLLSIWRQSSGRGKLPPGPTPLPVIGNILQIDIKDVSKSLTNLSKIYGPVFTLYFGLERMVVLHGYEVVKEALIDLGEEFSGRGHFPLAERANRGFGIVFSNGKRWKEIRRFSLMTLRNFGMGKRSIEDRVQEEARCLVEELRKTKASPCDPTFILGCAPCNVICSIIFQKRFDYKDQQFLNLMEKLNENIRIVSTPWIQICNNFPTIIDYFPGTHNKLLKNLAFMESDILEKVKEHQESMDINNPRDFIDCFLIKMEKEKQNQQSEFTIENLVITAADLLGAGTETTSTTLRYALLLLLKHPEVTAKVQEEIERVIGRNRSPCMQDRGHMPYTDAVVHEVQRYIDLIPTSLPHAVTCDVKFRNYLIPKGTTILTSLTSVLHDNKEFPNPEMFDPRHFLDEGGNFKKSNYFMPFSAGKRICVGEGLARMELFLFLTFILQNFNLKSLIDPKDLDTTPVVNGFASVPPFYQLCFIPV

By AC50 is commonly meant the midpoint of the concentration-response curve, whichever way the signal moves. Regarding `O=C(O)C(F)(F)C(F)(F)C(F)(F)C(F)(F)C(F)(F)C(F)(F)C(F)(F)F`, the AC50 was 9.92 µM (active) and 5.55 µM (active) in [1]; 12.8 µM (active) in assay [2]; 12.8 µM (active) and 6.48 µM (active) in [5]. The outcome in assay [2], in assay [3], in assay [4], in [6], in [7] and in [8] was inactive. For the same molecule, the result in assay [9] was inactive.
For `ClC1C(Cl)C(Cl)C(Cl)C(Cl)C1Cl` (stereo unspecified), the AC50 was 1.1 µM (active) and 1.12 µM (active) in assay [1]; 0.418 µM (active) in assay [2]; 1.93 µM (active) in [3]; 22.3 µM (active) and 5.02 µM (active) in assay [4]; 12.6 µM (active) in assay [5]; 1.92 µM (active) in assay [8]. The call in assay [2], in assay [3], in assay [5], in [7], in [8] and in assay [9] was inactive.
On to `Oc1cc(Cl)ccc1Oc1ccc(Cl)cc1Cl`, for which the AC50 in [1] is 83.2 µM (active); in assay [2], 86.4 µM (active); in assay [3], 93.4 µM (active); in assay [4], 92.2 µM (active); in assay [5], 51 µM (active) and 79.3 µM (active). The call in assay [1], in assay [2], in assay [3], in [4], in assay [5] and in assay [6] was inactive. The call in assay [7], in [8] and in [9] was inactive.
As to `N#Cc1c(Cl)c(Cl)c(Cl)c(C#N)c1Cl`, the call in assay [1], in assay [3] and in [9] was inactive. The AC50 in [2] was 50 µM (active); in [4], 66.1 µM (active); in [5], 50 µM (active); in assay [6] it was 19 µM (active); in assay [7], 19.1 µM (active); in [8] it was 6.66 µM (active).
Regarding `O=S1OCC2C(CO1)C1(Cl)C(Cl)=C(Cl)C2(Cl)C1(Cl)Cl` (stereo unspecified), the AC50 is 89.2 µM (active) in [1]; 81.1 µM (active) in assay [2]; 82.4 µM (active) in assay [3]; 55.7 µM (active) in assay [4]; 62.6 µM (active) in assay [5]; 11.7 µM (active) in [6]. In assay [7], the AC50 was 80 µM (active). For the same molecule, the molecule was classed as inactive in [8] and in [9].
`CCOC1Oc2ccc(OS(C)(=O)=O)cc2C1(C)C` (stereo unspecified): the AC50 in assay [1] is 11.7 µM (active); in [2] it was 86.4 µM (active); in assay [3], 82 µM (active); in assay [4] it was 62.6 µM (active); in assay [5], 69.1 µM (active); in assay [6] it was 11.8 µM (active). For the same molecule, the concentration at half-maximal activity (AC50) in assay [7] is 93 µM (active); in [9], 78.8 µM (active). Further, the call in [8] was inactive.
`CC[C@H](C)[C@H]1O[C@]2(C=C[C@@H]1C)C[C@@H]1C[C@@H](C/C=C(\C)[C@@H](O[C@H]3C[C@H](OC)[C@@H](O[C@H]4C[C@H](OC)[C@@H](O)[C@H](C)O4)[C@H](C)O3)[C@@H](C)/C=C/C=C3\CO[C@@H]4[C@H](O)C(C)=C[C@@H](C(=O)O1)[C@]34O)O2` (tested in a mixture with another compound): the half-maximal activity concentration (AC50) in assay [1] was 11.6 µM (active); in assay [2], 14.1 µM (active); in assay [3] it was 7.85 µM (active); in assay [4] it was 8.08 µM (active); in assay [5] it was 7.39 µM (active); in assay [6], 10 µM (active). Also, the AC50 in assay [7] was 10.1 µM (active); in [8], 48.4 µM (active); in assay [9], 7.92 µM (active).
With `CC(C)(C)C(O)C(Oc1ccc(Cl)cc1)n1cncn1` (stereo unspecified), the concentration at half-maximal activity (AC50) in assay [1] is 2.61 µM (active) and 3.24 µM (active) and 1.89 µM (active); in assay [2] it was 3.91 µM (active) and 4.21 µM (active); in assay [4], 25.8 µM (active) and 25.3 µM (active) and 29.5 µM (active); in assay [5], 18.1 µM (active) and 13.8 µM (active) and 25.4 µM (active). The molecule was called inactive in [2], in assay [3], in [7], in [8] and in [9].
`Clc1ccccc1-c1nnc(-c2ccccc2Cl)nn1`: the half-maximal activity concentration (AC50) in assay [1] is 15.3 µM (active); in assay [4], 20.7 µM (active); in assay [6] it was 9.38 µM (active). Besides, the molecule was classed as inactive in assay [2], in assay [3], in assay [5], in assay [7], in [8] and in assay [10]. Besides, the molecule was called inactive in assay [9].
For `CCCN(CCC)c1c([N+](=O)[O-])cc(C(F)(F)F)cc1[N+](=O)[O-]`, the outcome in assay [1], in [2], in assay [3], in assay [4], in [5] and in assay [6] was inactive. In addition, the molecule was called inactive in assay [7], in [8], in assay [10] and in [9].
